# From PubChem
# Many of the other results were omitted from the sample, so hits are more common in it than they were.
# Giardia FBPA inh = Giardia lamblia aldolase inhibition | A8B2U2 | purified Giardia FBPA | hit rate 0.71% among 290,000 | AID 2451 | Potency, µM (titrated, usually from 59.6 µM), inactives show at the top dose activity, negative = inhibition, most hits filed as inhibitors; also: potency is read from the fitted curve at half-maximal effect; % is scaled to controls: 0 for no effect and ±100 for the full control effect; nearly all actives have a fitted effect of over 55% in size
# Target sequence (A8B2U2 whole entry, looked up): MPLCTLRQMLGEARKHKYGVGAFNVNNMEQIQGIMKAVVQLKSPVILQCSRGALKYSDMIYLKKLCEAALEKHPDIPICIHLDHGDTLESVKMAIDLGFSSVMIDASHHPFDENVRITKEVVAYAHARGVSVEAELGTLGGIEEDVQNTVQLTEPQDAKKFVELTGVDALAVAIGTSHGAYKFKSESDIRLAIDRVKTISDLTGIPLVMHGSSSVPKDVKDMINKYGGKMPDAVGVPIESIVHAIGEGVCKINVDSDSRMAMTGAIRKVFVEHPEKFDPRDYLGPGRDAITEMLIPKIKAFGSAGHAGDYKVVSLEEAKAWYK
#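 40 nM FBPA preincubated 10 min at RT with compound (up to 57.5 uM final), then substrate plus GAPDH/TPI/NAD/arsenate coupling and diaphorase/resazurin added. Fluorescence read after 20 min at RT, 525/598 nm.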
# RE007 growth inh = less growth of the S. pombe RE007 Vpr strain. S. pombe RE007 Vpr strain, BacTiter-Glo ATP luminescence, 24 h. Potency, µM (top dose mostly 92.2 µM), for the others: at the highest dose activity change, negative = less growth, usual class: inhibitors. hit rate 0.21% among 360,000; active = well fitted falling curve with a large enough effect; inconclusive = small, poorly fitted or top-dose-only effect; inactive = no such curve, though single readings can be large or run the other way; also: potency is read from the fitted curve at half-maximal effect; % is scaled to controls: 0 for no effect and ±100 for the full control effect; nearly all actives have a fitted effect of over 50% in size
#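 Fission yeast strain RE007, carrying one chromosomally integrated HIV-1 vpr copy, was seeded at OD 0.01 in PMG+AL medium with 23 nL pinned compound. After 24 h at 30 °C and 99% humidity, viability was read by BacTiter-Glo luminescence.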
# TbPYK inhibitor = inhibitors of Trypanosoma brucei pyruvate kinase; Potency, µM (titrated, usually from 76.8 µM), for the others: top-dose activity, negative = inhibition, usual class: inhibitors; hit rate 0.12% among 410,000; Q57TT1; TbPYK enzyme, Kinase-Glo Plus ATP luminescence, 45 min; also: potency is read from the fitted curve at half-maximal effect; % is scaled to controls: 0 for no effect and ±100 for the full control effect; nearly all actives have a fitted effect of over 50% in size
#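 T. brucei PYK with substrate was exposed to pin-transferred compounds across a concentration series, then started with 130 uM ADP (final). After 45 min at room temperature, Kinase-Glo Plus luminescence was read, normalized and curve-fitted.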
# Cycloheximide cs = counter-screen hit for Shiga toxin inhibitors, cycloheximide | cell reporter, cycloheximide protein synthesis inhibition counterscreen | max response, % | hit rate 12% among 300,000; in the data active = max response mostly above about 13%, no sharp cut-off; inactive = mostly below about 14%; also: read at 38.3 µM for the half of the compounds with a filed dose; 0% is about no effect
# Shiga toxin inh = blocks Shiga toxin action in Vero cells | hit rate 9.2% among 290,000 | AID 2315 | Vero cells, Shiga toxin protein synthesis inhibition reporter | inhibition, % at 38.7 µM; in the data active = inhibition mostly above about 28%, no sharp cut-off; inactive = mostly below about 43%; also: 0% is about no effect
# LmPK inhibitor = inhibitors of Leishmania mexicana pyruvate kinase | Q27686 | purified LmPK, Kinase-Glo ATP luminescence, 1 h | Potency, µM (highest dose often 57.5 µM), inactives show at the highest dose activity change, negative = inhibition, usual class: inhibitors | hit rate 0.37% among 290,000; also: potency is read from the fitted curve at half-maximal effect; % is scaled to controls: 0 for no effect and ±100 for the full control effect
#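 Purified LmPK (0.1 nM) converted ADP (0.1 mM) to ATP with PEP (0.5 mM) in imidazole buffer pH 7.2 with KCl and MgCl2, 1 h at room temperature. ATP was read by Kinase-Glo luminescence; data normalized to uninhibited and no-enzyme controls.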
# Numbers without * were called inactive; ? = inconclusive; nt = no result given; + = active, no number; [ ] = another dose, or the depositor's remark. Unless noted, calls follow the shape of the dose curve; as a rule, active = well fitted curve in the direction sought with a large enough effect; inconclusive = small, poorly fitted or top-dose-only effect, or another doubt; inactive = no such curve, though single readings can be large; an effect the other way counts as inactive or inconclusive.
SMILES,Giardia FBPA inh,RE007 growth inh,TbPYK inhibitor,Cycloheximide cs,Shiga toxin inh,LmPK inhibitor
Cc1noc(-c2ccc(NCc3ccccc3)c([N+](=O)[O-])c2)n1,nt,nt,0%,nt,nt,nt
CCc1ccc(C(=O)NNc2ccccc2F)cc1,2%,208%,8%,36*,71*,-5%
O=C(NCCc1ccccc1)NC1CCCCC1,0%,12%,-6%,39*,52*,-3%
O=C(NC(=S)Nc1ccc2oc(=O)ccc2c1)c1cccc(F)c1,?,6%,-7%,-4,-4,1%
COc1ccc(NC(=O)CN2C(=O)C(c3ccc(C(C)(C)C)cc3)=NC2(C)C)cc1Cl,nt,nt,5%,nt,nt,nt
COc1cc(SC)ccc1C(=O)Nc1ccc2c(c1)OCO2,-26%,-8%,-3%,37*,71*,-12%
Cc1cc(C)nc(CCNC(=O)c2cc(COc3ccccc3)on2)n1,nt,-10%,-14%,36*,56*,-8%
CCc1cccc(NC(=O)C(CC)n2nc(C)c3sc4ccccc4c3c2=O)c1 (configuration not stated),nt,nt,-5%,nt,nt,nt
OCC1OC(n2cnc3c(=S)nc[nH]c32)CC1O (configuration not stated),nt,2%,-26%,nt,nt,nt
O=C(CSc1nnc(NC(=O)c2ccco2)s1)Nc1ccccc1F,20%,-24%,3%,1,11,-7%
Cc1nc2ccc(NC(=O)NCc3ccco3)cc2s1,-2%,-3%,-2%,43*,56*,-4%
N=C1/C(=C\c2ccc(OCc3ccccc3)cc2)C(=O)N=C2SC(N3CCCC3)=NN12,-1%,nt,nt,27*,45*,5%
COc1ccc(C(=O)Nc2nc3ccc(OC)cc3s2)cc1,-23%,?,-1%,39*,68*,-2%
O=C(N/N=C/c1ccc(O)cc1)c1cccc(N/N=C/c2ccc(O)cc2)c1,-3%,1%,-4%,37*,60*,2%
CN(C)S(=O)(=O)N1C(=O)c2ccccc2C1=O,-2%,3%,0%,-2,-1,28µM*
CC(=O)c1ccc(C(=O)N(Cc2cccnc2)c2nc3c(C)c(C)ccc3s2)cc1,nt,nt,-2%[15.4 µM],nt,nt,nt
FC(F)Sc1ccc(N=C2NN=C(c3ccc4c(c3)OCCO4)CS2)cc1,2%,-2%[3.69 µM],nt,25*,47*,-1%
O=C(NC1CCCCC1)C(c1ccncc1)N(Cc1ccccc1)C(=O)c1ccc(-c2ccccc2)[nH]1 (configuration not stated),-3%,-4%,2%,-2,-13,-3%
Nc1cc(N)nc(SCCOc2ccccc2)n1,-1%,1%,2%,36*,55*,1%
CC(C)c1ccc(C(=O)NN2C(=O)C3CCCCC3C2=O)cc1 (configuration not stated),6%,3%,-1%,50*,96*,8%
O=C(NC1CCCCCC1)c1cccc(COCC(F)(F)F)c1,3%,-2%,-3%,22*,+,-15%
CC(C)[C@H](NS(=O)(=O)c1ccc(Cl)cc1)C(=O)OCC(=O)NCCN1C(=O)CSC1=O,-5%,7%,0%,-1,-1,-8%
O=C(CP(=O)(c1ccccc1)c1ccccc1)Nc1nc2ccccc2s1,1%,2%,-3%,2,2,1%
O=C(Nc1nc(-c2ccccn2)cs1)c1ccc(Cl)s1,?,-2%,-8%,13,121,1%
Cc1cc(Cl)c2oc(C(=O)N(C)C3CCOC3)c(C)c2c1 (configuration not stated),-3%,-4%,?,36*,55*,9%
SMILES,Giardia FBPA inh,RE007 growth inh,TbPYK inhibitor,Cycloheximide cs,Shiga toxin inh,LmPK inhibitor
COCC(=O)n1nc(-c2ccccc2)nc1NCc1ccccc1,-3%,7%,-2%,25*,63,3%
COc1ccc(Cl)cc1NC(=O)C1CCCN(S(C)(=O)=O)C1 (configuration not stated),-7%,1%,11%,-2,-11,3%
COCC(=O)Nc1nnc(-c2ccc(C(C)(C)C)cc2)s1,1%,0%,3%,52*,91*,-4%
O=C(CN1C(=O)CC(c2ccco2)Sc2ccccc21)NC1CCCCC1 (configuration not stated),2%,21%,1%,-3,3,5%
Cc1ccc(C(=O)Cc2cc3ccccc3oc2=O)c(C)c1,6%,8%,5%,57*,67*,1%
CSc1nnc(-c2cc3c(s2)-c2ccccc2CC3)o1,-7%,-7%,-5%,25*,80*,-4%
COC(=O)c1cc(N=Nc2c(C)[nH]c3ccccc23)cc(C(=O)OC)c1,2%,-9%,-1%,-2,-1,0%
CC(=O)c1ccc(NC(=O)c2nn(C)c3c2COc2ccccc2-3)cc1,nt,nt,1%,nt,nt,nt
CSc1ccc(/C=C/C(=O)N2CCCN(C)CC2)cc1,0%,11%,0%,23*,52*,1%
O=C(CNCC1CCCO1)Nc1ccc(N2CCCCCC2)cc1 (configuration not stated),?,22%,19%,23*,43*,-8%
CCOc1ccc(-c2nnc(SCC(=O)Nc3cc(F)ccc3F)o2)cc1,nt,nt,-12%,nt,nt,nt
O=C(CNCC1CCCCC1)Nc1ccc(N2CCCCC2)cc1,?,nt,nt,15,-2,-17%
CCOc1ccccc1NC(=O)N(C)CCc1c(C)nn(CC)c1C,nt,nt,0%,nt,nt,nt
COC(=O)CSc1nc(-c2cccs2)ccc1C#N,-12%,-12%,?,36*,50,0%
COc1ccc(OCc2cc(C(=O)N(C)C3CCOC3)no2)c(Cl)c1 (configuration not stated),nt,10%,-2%,27*,43,0%
Cc1cccc(NC(=O)C(=O)NCC(c2ccc3c(c2)OCO3)N2CCN(c3ccccc3)CC2)c1 (configuration not stated),nt,nt,3%,nt,nt,nt
Cc1cc(C(=O)Nc2nc3c(s2)CCCC3)cs1,-6%,-6%,-3%,40*,107*,-26%
Cc1cc(C(=O)OCC(=O)c2ccc(Br)s2)no1,0%,0%,1%,2,-3,0%
CC(=O)Nc1ccc(NC(=O)c2ccc(-c3ccnn3C)c3ccoc23)cc1,nt,2%,3%,nt,nt,nt
COc1ccc(OCC(=O)OCC(=O)NC2CCCCC2C)cc1 (configuration not stated),nt,-2%,8%,nt,nt,nt
O=C(Nc1ccc(CN2CCCCC2)cc1)c1cccc(F)c1,0%,1%,-4%,31*,39*,2%
COc1ccc(NC(=O)c2cc3ccccn3n2)cc1,-26%,-13%,-2%,40*,159,-6%
COc1ccc2c(c1)cc1c(=O)n(CC(=O)NC3CC3)nc(C)n12,nt,nt,-1%,nt,nt,nt
C/C(=N\NC(=O)c1cccc(S(=O)(=O)N2CCOCC2)c1)c1ccc(C#N)cc1,12%,-14%,-1%,4,-6,-4%
